Test results published in PubChem BioAssay.

What follows are compounds tested against Neurogenic locus notch homolog protein 2 (Homo sapiens) (UniProt Q04721) (assay: Notch2 binders on small-molecule microarrays, primary screen, biochemical, small-molecule microarray, 635 nm fluorescence, stem cell growth factors (AID 1073)). Details: Notch2 binding, higher = more signal.
Sequence of Neurogenic locus notch homolog protein 2 (Homo sapiens) (Q04721 whole entry, looked up): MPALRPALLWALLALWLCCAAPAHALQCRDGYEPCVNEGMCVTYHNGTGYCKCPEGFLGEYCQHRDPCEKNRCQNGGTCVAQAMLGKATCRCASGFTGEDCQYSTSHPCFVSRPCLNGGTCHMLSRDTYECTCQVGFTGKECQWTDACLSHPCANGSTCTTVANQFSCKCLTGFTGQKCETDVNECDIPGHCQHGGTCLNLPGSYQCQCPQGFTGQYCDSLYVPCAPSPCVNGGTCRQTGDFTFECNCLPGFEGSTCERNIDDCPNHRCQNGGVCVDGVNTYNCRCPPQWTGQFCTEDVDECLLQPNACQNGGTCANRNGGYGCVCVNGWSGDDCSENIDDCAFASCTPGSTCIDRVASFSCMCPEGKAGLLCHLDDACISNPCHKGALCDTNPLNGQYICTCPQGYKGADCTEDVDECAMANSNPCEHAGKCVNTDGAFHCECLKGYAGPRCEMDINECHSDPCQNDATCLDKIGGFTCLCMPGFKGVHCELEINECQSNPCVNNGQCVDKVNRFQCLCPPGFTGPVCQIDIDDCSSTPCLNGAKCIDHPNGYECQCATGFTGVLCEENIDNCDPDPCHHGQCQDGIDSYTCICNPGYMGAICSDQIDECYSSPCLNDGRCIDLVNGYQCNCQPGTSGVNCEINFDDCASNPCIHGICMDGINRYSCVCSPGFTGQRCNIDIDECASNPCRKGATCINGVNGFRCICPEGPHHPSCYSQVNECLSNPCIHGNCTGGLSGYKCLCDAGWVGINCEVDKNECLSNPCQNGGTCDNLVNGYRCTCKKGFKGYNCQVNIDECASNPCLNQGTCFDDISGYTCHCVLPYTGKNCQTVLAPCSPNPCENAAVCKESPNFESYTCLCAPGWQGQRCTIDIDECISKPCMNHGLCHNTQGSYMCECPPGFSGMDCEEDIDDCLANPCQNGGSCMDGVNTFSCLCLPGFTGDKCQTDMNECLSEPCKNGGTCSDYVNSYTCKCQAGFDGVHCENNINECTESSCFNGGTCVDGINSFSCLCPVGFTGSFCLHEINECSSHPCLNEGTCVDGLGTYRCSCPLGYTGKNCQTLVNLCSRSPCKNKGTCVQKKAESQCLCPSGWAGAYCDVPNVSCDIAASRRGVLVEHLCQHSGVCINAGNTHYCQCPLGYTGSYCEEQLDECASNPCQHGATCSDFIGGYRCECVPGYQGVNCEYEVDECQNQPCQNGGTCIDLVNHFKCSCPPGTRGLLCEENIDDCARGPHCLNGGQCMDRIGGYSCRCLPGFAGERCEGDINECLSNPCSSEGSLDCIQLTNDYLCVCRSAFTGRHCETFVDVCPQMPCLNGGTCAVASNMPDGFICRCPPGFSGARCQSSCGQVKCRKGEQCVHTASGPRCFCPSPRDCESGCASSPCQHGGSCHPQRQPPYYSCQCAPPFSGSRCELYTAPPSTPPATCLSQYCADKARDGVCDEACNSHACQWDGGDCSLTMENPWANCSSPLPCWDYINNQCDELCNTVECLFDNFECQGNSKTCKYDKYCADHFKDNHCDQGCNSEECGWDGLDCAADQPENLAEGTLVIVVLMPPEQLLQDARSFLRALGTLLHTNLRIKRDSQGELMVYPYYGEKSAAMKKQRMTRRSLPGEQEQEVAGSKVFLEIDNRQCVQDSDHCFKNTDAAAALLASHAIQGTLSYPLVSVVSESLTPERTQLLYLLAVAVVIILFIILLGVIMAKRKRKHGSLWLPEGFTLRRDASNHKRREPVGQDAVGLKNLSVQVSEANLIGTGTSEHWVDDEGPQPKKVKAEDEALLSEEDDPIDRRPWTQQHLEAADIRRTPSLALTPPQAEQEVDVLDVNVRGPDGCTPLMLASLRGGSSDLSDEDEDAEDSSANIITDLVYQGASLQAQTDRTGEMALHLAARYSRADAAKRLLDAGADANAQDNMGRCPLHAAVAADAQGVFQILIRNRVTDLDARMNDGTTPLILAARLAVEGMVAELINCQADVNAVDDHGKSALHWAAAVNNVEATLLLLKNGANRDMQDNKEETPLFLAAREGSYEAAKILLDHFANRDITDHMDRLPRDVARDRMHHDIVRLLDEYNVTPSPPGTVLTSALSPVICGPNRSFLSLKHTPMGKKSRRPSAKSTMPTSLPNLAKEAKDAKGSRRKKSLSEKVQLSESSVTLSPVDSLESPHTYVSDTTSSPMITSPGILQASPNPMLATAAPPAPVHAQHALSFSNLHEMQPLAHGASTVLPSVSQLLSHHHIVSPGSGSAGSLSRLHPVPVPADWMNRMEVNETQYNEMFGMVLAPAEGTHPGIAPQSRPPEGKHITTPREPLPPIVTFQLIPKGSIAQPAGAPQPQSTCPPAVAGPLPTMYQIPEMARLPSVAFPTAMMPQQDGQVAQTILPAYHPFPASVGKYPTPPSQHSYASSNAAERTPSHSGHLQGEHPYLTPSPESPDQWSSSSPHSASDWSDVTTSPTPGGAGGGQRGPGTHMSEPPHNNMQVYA

| SMILES | composite z-score |
| --- | --- |
| COCCOC(=O)N1C(=O)[C@@]2(c3cc(C#CCNC(N)=O)ccc31)[C@H](C(=O)NC[C@H](O)c1ccccc1)[C@H]1C(=O)O[C@H](c3ccccc3)[C@H](c3ccccc3)N1[C@@H]2c1ccc(OCCO)cc1 | 0.431 |
| COC(=O)[C@@]1(Cc2ccc(F)cc2)[C@H]2c3cc(C(=O)N(C)C)n(CCn4cc([N+](=O)[O-])nc4C)c3C[C@H]2CN1C(=O)c1ccccc1 | 1.43 |
| CN(C)CCCCNC(=O)[C@H]1C[C@H]2C(=O)N[C@@H](Cc3ccccc3)C(=O)N2[C@H]1c1cccc(OCCO)c1 | -0.252 |
| CCCCN1CC=CC23O[C@@H]4/C=C\CCC(C)OC(=O)C4[C@H]2C(=O)N(C(C)CO)[C@@H]3C1=O (stereo not given in full) | -0.831 |
| CCCCC(=C=CC[C@@H](O)c1cccc(OCCO)c1)CCO | -0.277 |
| CN1C=C(C(=O)OCCS(C)(=O)=O)C(C(=O)OCCS(C)(=O)=O)=CC(CCCO)=CC1c1ccc(CN2CCCC2)cc1 (stereo not given) | 1.25 |
| C#CCN(C/C=C/c1ccccc1)[C@H](CO[Si](C)(C)C(C)(C)C)c1ccccc1 | -1.14 |
| O=C1O[C@H](c2ccccc2)[C@H](c2ccccc2)N2[C@H]1[C@@H](C(=O)N1CCN(c3ncccn3)CC1)[C@]1(C(=O)Nc3ccccc31)[C@H]2c1ccc(O)cc1 | 0.239 |
| [N-]=[N+]=NCc1ccccc1[C@@H]1OC(c2ccc(OCCCO)cc2)=N[C@]1(Cc1ccccc1)C(=O)NCc1ccccc1 | 1.3 |
| C=CCOC(=O)[C@H]1[C@@H]2C(=O)O[C@@H](c3ccccc3)[C@@H](c3ccccc3)N2[C@@H](c2ccc(OCCOC(=O)[C@@H]3C[C@@H]4C(=O)N[C@@H](CC(C)C)C(=O)N4[C@@H]3c3ccc(O)cc3)cc2)[C@]12C(=O)Nc1ccc(I)cc12 | 0.672 |
